# Sampled rows, rich in hits. Any-hit rate of the full collection: about 12%.
# JMJD2A Tudor: blocks the human JMJD2A Tudor domain; AlphaScreen JMJD2A-Tudor / H3K4me3 peptide binding; O75164; Potency, µM (highest dose often 114 µM), without a hit: at the top dose activity change, negative = inhibition, usual class: inhibitors; AID 504339; 390,000 tested, 4.4% active; also: % is scaled to controls: 0 for no effect and ±100 for the full control effect; nearly all actives have a fitted effect of over 50% in size
# Target sequence (O75164 whole entry, looked up, the tested form may be a part): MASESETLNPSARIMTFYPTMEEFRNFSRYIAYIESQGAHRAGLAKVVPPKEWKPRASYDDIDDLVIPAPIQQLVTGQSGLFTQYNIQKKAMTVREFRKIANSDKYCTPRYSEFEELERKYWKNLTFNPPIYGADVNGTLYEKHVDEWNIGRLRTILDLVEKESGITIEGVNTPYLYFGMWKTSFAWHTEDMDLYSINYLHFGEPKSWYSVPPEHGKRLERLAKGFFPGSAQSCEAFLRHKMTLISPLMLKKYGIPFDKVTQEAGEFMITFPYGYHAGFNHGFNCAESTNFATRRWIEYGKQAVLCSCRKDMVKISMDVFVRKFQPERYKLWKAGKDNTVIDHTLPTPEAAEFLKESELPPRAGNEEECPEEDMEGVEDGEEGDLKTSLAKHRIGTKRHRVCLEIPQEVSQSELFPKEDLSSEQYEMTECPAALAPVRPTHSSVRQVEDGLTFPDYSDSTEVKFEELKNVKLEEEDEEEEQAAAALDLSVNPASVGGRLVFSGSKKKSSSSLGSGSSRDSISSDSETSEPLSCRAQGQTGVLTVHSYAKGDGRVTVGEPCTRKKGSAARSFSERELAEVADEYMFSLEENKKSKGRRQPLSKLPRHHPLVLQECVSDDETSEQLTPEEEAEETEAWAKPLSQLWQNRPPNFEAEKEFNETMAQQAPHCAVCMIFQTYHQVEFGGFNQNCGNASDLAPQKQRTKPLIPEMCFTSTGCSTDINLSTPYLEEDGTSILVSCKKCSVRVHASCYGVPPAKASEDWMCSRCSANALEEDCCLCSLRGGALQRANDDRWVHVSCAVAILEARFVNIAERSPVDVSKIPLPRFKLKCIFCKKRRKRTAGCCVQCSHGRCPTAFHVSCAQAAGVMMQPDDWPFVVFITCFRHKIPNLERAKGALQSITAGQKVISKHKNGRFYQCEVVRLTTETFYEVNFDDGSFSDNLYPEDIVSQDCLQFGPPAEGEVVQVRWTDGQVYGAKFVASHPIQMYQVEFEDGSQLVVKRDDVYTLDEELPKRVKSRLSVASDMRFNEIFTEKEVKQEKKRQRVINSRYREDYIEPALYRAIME
# G9a block: G9a (human) methyltransferase inhibition. Q96KQ7. AID 504332. Potency, µM (highest dose often 102 µM), inactives show at the highest dose activity, negative = inhibition, actives largely listed as inhibitors. G9a H3K9 monomethylation, AlphaScreen, 2 h. 350,000 tested, 8.8% active; also: % is scaled to controls: 0 for no effect and ±100 for the full control effect; nearly all actives have a fitted effect of over 75% in size
#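 Step 1: enzyme (final 20 nM) with compound, 15 min RT. Step 2: substrate peptide 500 nM and SAM 20 uM, 2 h RT. Step 3: anti-H3K9me1 antibody and AlphaScreen beads, 10 min, then plate read.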
# Sfp PPTase inh: inhibitors of Bacillus subtilis Sfp phosphopantetheinyl transferase; 310,000 tested, 3.5% active; Biochemical Sfp PPTase activity, qHTS; Q9F4F7; Potency, µM, for inactives: largest response in the series, negative = inhibition, most hits filed as inhibitors;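 also: the enzyme is Sfp with the accession as filed and its product quenches rhodamine fluorescence; 0% = enzyme reaction without inhibitor and -100% = no enzyme wells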
#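 With Hepes-Na pH 7.6 buffer containing 10 mM MgCl2, Sfp (15 nM) modified BHQ-2-YbbR (12.5 uM) using rhodamine-CoA (5 uM). Two reads 30 minutes apart at 525/598 nm yielded each well's rate.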
# HP1b chromo inh: blocks HP1-beta chromodomain binding to methylated histone tails; P83916; AlphaScreen HP1-beta / biotin-H3K9me3 peptide binding; Potency, µM (highest dose often 114 µM), without a hit: at the top dose activity change, negative = inhibition, usual class: inhibitors; 390,000 tested, 0.56% active; AID 540317; also: nearly all actives have a fitted effect of over 70% in size
#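 Compound inhibition of the preformed complex between 50 nM HP1-beta and 50 nM biotinylated H3K9me3 peptide was read by AlphaScreen. Buffer was PBS pH 7.4 with 0.01% Tween-20. Incubations ran 30 min at room temperature, with 10 ug/mL donor/acceptor beads.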
# BAZ2B inh: BAZ2B (human) inhibition | AID 504333 | Potency, µM (highest dose often 114 µM), without a hit: at the top dose activity change, negative = inhibition, most hits filed as inhibitors | 360,000 tested, 4.4% active | AlphaScreen BAZ2B-H3K14Ac peptide displacement; also: % is scaled to controls: 0 for no effect and ±100 for the full control effect; nearly all actives have a fitted effect of over 60% in size
#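 Inhibition is scored as reduced AlphaScreen emission. The BAZ2B/b-H3(5-23)K14Ac complex (50 nM each) in PBS pH 7.4, 0.01% Tween-20 meets compound (up to 110 uM) for 30 min at RT before bead addition.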
# PLK1 PBD block: inhibitors of human PLK1 polo-box domain binding; AID 720504; Potency, µM, for the others: max response, negative = inhibition, hits mostly inhibitors; P53350; Plk1 PBD binding of FITC phosphopeptide, fluorescence polarization; 360,000 tested, 2.8% active; also: series mostly up to about 57 µM; % is scaled to controls: 0 for no effect and ±100 for the full control effect; nearly all actives have a fitted effect of over 65% in size
# * = called active by the depositor; u = inconclusive; x = not tested or not shown; [ ] = another dose, or the depositor's remark. Calls follow the shape of the dose curve; as a rule, active = well fitted curve in the direction sought with a large enough effect; inconclusive = small, poorly fitted or top-dose-only effect, or another doubt; inactive = no such curve, though single readings can be large; an effect the other way counts as inactive or inconclusive. Potency is read from the fitted curve at half-maximal effect.
SMILES,JMJD2A Tudor,G9a block,Sfp PPTase inh,HP1b chromo inh,BAZ2B inh,PLK1 PBD block
O=C(Nc1cc(Cl)cc(Cl)c1)c1cc(S(=O)(=O)N2CCC3(CC2)OCCO3)ccc1F,-6.1%,2.8%[59 µM],x,29.5%,-1.1%,x
O=[N+]([O-])c1cc(Cl)ccc1Nc1ccccc1,28.2µM*,11.2µM*,1.7%,17.8µM*,5.01µM*,4.7%
O=C(NCc1ccc(F)cc1)c1ccc(CSc2nc3ccncc3n2Cc2ccc(F)cc2)cc1,-1.1%,-48.4%[59 µM],x,54.9%,-0.8%,x
COC(=O)c1cc(S(=O)(=O)N2CCCCC2)c[nH]1,44.7µM*,19.7%[59 µM],16.9%,u,-24.5%,-3.2%
COc1ccc(-n2c(Cc3cccn3C)nnc2SCC(=O)Nc2ccc(F)cc2F)cc1,u,39.8µM*,-5.1%,-1.3%,u,-1.4%
Cc1ccc(NC(=S)N(CCCN2CCOCC2)Cc2ccco2)cc1,-5.6%,39.8µM*,-29.4%,26.1%,-14.4%,u
CC[C@H](C)[C@H](NC(N)=O)C(=O)Nc1ccc(OC)c(Cl)c1,-6.5%,-2.4%,8.9%,44.8%,-12.9%,-8.6%
COc1ccc(CNC(=O)c2sc(=S)n(-c3ccc(OC)cc3)c2N)cc1,u,u,20µM*,u,u,u
CN1C[C@@H]2[C@@H]3C(=O)N(Cc4ccccc4)C(=O)[C@@H]3[C@](Cc3ccccc3)(C1=O)N2C(=O)c1ccc(F)cc1,-12.6%,x,x,31.8%,x,-2.8%
O=S(=O)(Nc1ccc(Cl)cn1)c1ccc(F)cc1,-9.7%,x,10.9%,28.6%,-11.1%,2.7%
COC(=O)[C@@]1(Cc2ccccc2)[C@H]2c3cc(C(=O)N4CCCC4)n(Cc4cccc5ccccc45)c3C[C@H]2CN1C(=O)c1ccccc1,x,x,8.5%,x,x,x
COc1ccccc1NS(=O)(=O)c1cc(NC(=O)C(C)(C)C)ccc1N1CCOCC1,-5.5%,7.0%[0.501 µM],x,21.9%,3.7%,-1.4%
CC1(C)S[C@@H]2[C@H](NC(=O)[C@H](NC(=O)N3CCN(S(C)(=O)=O)C3=O)c3ccccc3)C(=O)N2[C@H]1C(=O)O,x,-36.9%[12.7 µM],-2.3%,x,x,x
Cc1ccc(S(=O)(=O)N2CC=C(c3c(C)n(C)c4ccccc34)CC2)cc1,u,u,-7.2%,u,u,u
Cc1[nH]n2c(=O)cc(-c3ccc([N+](=O)[O-])cc3)nc2c1-c1ccccc1,50.1µM*,x,x,-56.6%,x,u
CC1CC2(CCCCC2)N2C(=O)C(=O)c3cccc1c32 (stereo unspecified),u,70.8µM*,6.2%,u,u,-28.7%
Cc1ccc(CNC(=O)CSc2c3c(nc4ccc(Cl)cc24)CCCC3)o1,-6.7%,-24.8%[59 µM],35.5µM*,35.8%,-4.9%,-11.6%
O=C1CC(c2ccco2)CC2=C1C(c1cccnc1)n1nc(C(F)(F)F)nc1N2 (stereo unspecified),u,x,x,-14.3%,x,x
Cc1cc(=O)[nH]c(N/N=C/c2ccc(N(C)C)cc2)n1,25.1µM*,-0.6%,u,-7.9%,-18.9%,-23.9%
O=C(Cc1ccc(NC(=O)C2CCN(C(=O)c3ccccc3)CC2)cc1)Nc1cccc(C(=O)N2CCCCC2)c1,-2.2%,x,x,41.5%,x,0.0%
CC1CCc2c(sc3nc(-c4cc5ccccc5oc4=O)nc(Cl)c23)C1 (stereo unspecified),-4.8%,-48.1%[59 µM],x,38.4%,-5.8%,x
COCC(C)n1c(C)cc(C(=O)CSc2ncccn2)c1C (stereo unspecified),-15.1%,35.5µM*,-7.1%,23.9%,u,-14.6%
CN(C)S(=O)(=O)c1cc(NC(=O)CN2CCN(c3ccccc3F)CC2)ccc1Cl,-7.9%,8.1%[59 µM],10.5%,15.4%,-27.4%,-2.2%
CCCS(=O)(=O)c1nc(S(=O)(=O)c2ccc(C)cc2)c(N2CC(C)OC(C)C2)s1 (stereo unspecified),-3.4%,50.1µM*,2.7%,53.3%,-3.3%,-11.7%
Cn1c(=O)c2[nH]c(Br)nc2n(C)c1=O,x,-41.0%[12.7 µM],4.8%,x,x,x
SMILES,JMJD2A Tudor,G9a block,Sfp PPTase inh,HP1b chromo inh,BAZ2B inh,PLK1 PBD block
Cc1cccc(NC(=S)NNC(=O)c2ccc3c(c2)OCO3)c1,-24.3%,44.7µM*,3.1%,24.7%,-9.7%,-8.1%
c1ccc(-c2noc(-c3cccc4ccccc34)n2)nc1,9.6%,66.1%[59 µM],-4.9%,130.6%,21.0%,-7.2%
N#CC1=C(N)NC(SCc2ccc(F)cc2)=C(C#N)C12CCCCC2,-26.4%,6.9%[12.7 µM],-1.0%,-0.7%,u,-11.9%
COc1ccc(S(=O)(=O)N2CCN(S(=O)(=O)c3ccc(OC)cc3)CC2)cc1,-16.4%,13.1%[12.7 µM],x,x,-3.3%,x
CN(C)C(=O)NC1CCCCCCC1,x,x,-7.8%,x,x,x
C=CCn1c(CNC(=O)c2cccs2)nnc1SCC(=O)c1ccc(Br)cc1,-33.3%,-2.9%[59 µM],12.3%,21.7%,-13.9%,-6.2%
Cc1ccc(OCC(=O)N2CCc3ccccc32)cc1,2.1%,15.6%[59 µM],-6.3%,55.8%,14.0%,-9.2%
O=C(NCc1ccc(Cl)cc1)c1ccc2c(c1)N(Cc1ccccc1F)C(=O)c1ccccc1S2=O (stereo unspecified),-11.4%,8.1%[59 µM],x,43.1%,0.2%,x
CC(C)(C)c1ccc(/C=N/Nc2ccc(C(=O)O)cc2)cc1,u,1.78µM*,9.4%,-10.1%,-38.1%,u
Cn1cnc2c(oc3ccccc32)c1=O,-10.0%,x,x,16.7%,x,-3.1%
O=C(Nc1nc(-c2ccccn2)cs1)C1CC1,56.2µM*,8.8%,-11.7%,47.3%,50.1µM*,-12.5%
COc1cc(OC)c(NC(=O)Cn2cnc3sc(C)c(S(=O)(=O)N4CCOCC4)c3c2=O)cc1Cl,-4.2%,-0.5%,17.2%,43.5%,3.4%,4.9%
Cc1cc(C)cc(NS(=O)(=O)c2ccc3c(c2)OCC(C(=O)N2CCCC2)O3)c1 (stereo unspecified),-12.3%,-1.7%[59 µM],x,30.6%,-12.6%,x
Cc1nc2nc(SCC(=O)NCCc3ccc(Cl)cc3)nn2c(C)c1Cc1ccccc1Cl,-29.4%,-29.5%[59 µM],x,16.7%,-8.4%,x
CCC1CCCCN1C(=O)CCCOc1ccccc1 (stereo unspecified),14.1µM*,11.2%,3.8%,7.4%,0.4%,3.36µM*
Cc1ccc(NC(=O)Cc2n[nH]c(=S)n2C)cc1,8.91µM*,u,22.2%,30.7%,-24.2%,3.2%
COc1ccc(N2CCN(CCCNC(=O)c3sc4ncccc4c3-n3cccc3)CC2)cc1,39.8µM*,15.8µM*,x,-27.4%[57 µM],35.5µM*,x
CC(=S)c1c(C)cc2cc(C)ccn12,25.1µM*,u,u,22.4µM*,10µM*,u
CNc1ccc(N=Nc2cccc3ncccc23)cc1,14.1µM*,x,x,39.8µM*,x,8.4%
CC(C)CC(=O)Nc1ccc(S(=O)(=O)NCc2ccco2)cc1,-23.8%,17.8µM*,8.4%,22.6%,-37.6%,-2.4%
Cc1ccccc1-n1c(SCC(=O)NC2CCS(=O)(=O)C2)nc2ccccc2c1=O (stereo unspecified),-8.3%,50.1µM*,x,19.6%,6.7%,-1.7%
Cc1ccnc(NS(=O)(=O)Cc2ccccc2)c1,-17.0%,u,11.8%,53.6%,0.4%,-5.1%
COc1ccc(NC(=O)C(=O)NCC(c2cccnc2)N2CCc3ccccc3C2)cc1 (stereo unspecified),39.8µM*,14.1µM*,x,u,10µM*,x
